Rows were chosen to be rich in hits. Some 3.1% of all compounds tested hit in one or more screens of this group.
PLK1 PBD inh = qHTS for Inhibitors of PLK1-PDB (polo-like kinase 1 - polo-box domain): Primary Screen. Serine/threonine-protein kinase PLK1 (Homo sapiens), P53350. 360,000 compounds, 2.8% hits. Potency, µM, most hits filed as inhibitors. Plk1 PBD binding of FITC phosphopeptide, fluorescence polarization. AID 720504, 2013; note: series mostly up to about 57 µM; nearly all actives have a fitted effect of over 65% in size
GLS inh = qHTS for Inhibitors of Glutaminase (GLS). Glutaminase kidney isoform, mitochondrial (Homo sapiens), O94925. GLS enzymatic activity, qHTS titration. Potency, µM (series often up to 45.5 µM), usual class: inhibitors. 410,000 compounds, 0.21% hits
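hKGA; 45 mM KH2PO4 pH 8.2 + 0.02% Tween-20; cpd via pin tool; 1 mM Gln soln; GluOx/HRP/Amplex Red; RT 30 min; fluor. t0 & final.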
VDR inhibitor = Inhibitors of the vitamin D receptor (VDR): qHTS | 400,000 compounds, 0.93% hits | VDR-SRC2-3 peptide fluorescence polarization, 2 h | Potency, µM, actives largely listed as inhibitors | AID 504847, 2011
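Reagent solutions, kept cold and dark, are dispensed first; compounds are then pinned in at 23 nl, plates briefly spun, and incubated 2 h at ambient temperature. Inhibition of VDR–SRC2-3 peptide binding is read by fluorescence polarization.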
GCN5L2 inh = qHTS Assay for Inhibitors of GCN5L2 | Histone acetyltransferase KAT2A (Homo sapiens), Q92830 | GCN5L2 HAT assay, ThioGlo1 CoA-SH fluorescence | Potency, µM (series often up to 58.9 µM), usual class: inhibitors | 390,000 compounds, 0.21% hits | AID 504327, 2011
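Free CoA generated was detected with ThioGlo1 (50uM) fluorescence at Ex340nm/Em540nm, read immediately and after 20 min at room temperature. Enzyme, 20 nM in HEPES pH 7.5 buffer, saw compounds 15 min before adding 75uM H3(1-25) peptide and 70uM acetyl-CoA.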
PI4K2A block = qHTS for small molecular inhibitors of PI4K2A; Phosphatidylinositol 4-kinase type 2-alpha (Homo sapiens), Q9BTU6; purified PI4K2A, ADP-Glo luminescence, 1 h; active compounds read low; activity change, negative = inhibition, % at 76.9 µM; 420,000 compounds, 0.13% hits; AID 1346378, 2018; in the data active = activity change below about -50%; inconclusive = mostly about -30% to -49%
Target sequence (Q9BTU6 whole entry, looked up): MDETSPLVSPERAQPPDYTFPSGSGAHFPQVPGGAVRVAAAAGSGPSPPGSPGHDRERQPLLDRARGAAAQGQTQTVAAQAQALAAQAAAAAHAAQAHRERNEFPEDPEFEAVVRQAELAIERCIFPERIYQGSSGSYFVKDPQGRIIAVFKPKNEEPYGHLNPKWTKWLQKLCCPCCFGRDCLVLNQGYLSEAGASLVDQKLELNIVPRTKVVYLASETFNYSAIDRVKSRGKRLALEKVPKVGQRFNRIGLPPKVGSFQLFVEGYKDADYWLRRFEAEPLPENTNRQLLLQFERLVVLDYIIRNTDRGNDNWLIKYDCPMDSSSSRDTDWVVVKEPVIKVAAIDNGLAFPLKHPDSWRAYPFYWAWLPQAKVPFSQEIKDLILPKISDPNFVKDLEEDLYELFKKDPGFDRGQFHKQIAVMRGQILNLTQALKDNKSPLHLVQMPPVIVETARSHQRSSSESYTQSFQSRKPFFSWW
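ADP-Glo luminescence measured ADP generated by PI4K2A enzyme (4 ug/mL before mixing) with 1.2 mM PI substrate (pre-mix) and 300 microM ATP (pre-mix). Tris pH7.5 buffer with MgCl2, Triton X-100; 1 h reaction at ambient temperature.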
VDR inh confirm = qHTS for Inhibitors of the vitamin D receptor (VDR): Hit Validation in Primary Screen; AID 602199, 2012; shares compounds with VDR inhibitor; Potency, µM, actives largely listed as inhibitors; VDR-coactivator inhibition assay, qHTS confirmation; 840 compounds, 89% hits
VDR FP = qHTS for Inhibitors of the vitamin D receptor (VDR): Hit Validation using a Fluorescein Assay. AID 602200, 2012. shares compounds with VDR inhibitor. Potency, µM (titrated, usually from 57.1 µM), usual class: inhibitors. 840 compounds, 48% hits. VDR-coactivator binding, fluorescein fluorescence polarization
VDR bla reporter = qHTS for Inhibitors of the vitamin D receptor (VDR): Hit Validation using a Beta-Lactamase Assay | shares compounds with VDR inhibitor | VDR beta-lactamase reporter cells, FRET ratio; cells co-treated with VDR agonist LG190178 | Potency, µM (highest dose often 46.1 µM), actives largely listed as inhibitors | 840 compounds, 23% hits | AID 602202, 2012
VDR cytotox = qHTS for Inhibitors of the vitamin D receptor (VDR): Hit Validation using a Cytotoxicity Assay; shares compounds with VDR inhibitor; cytotoxicity counter-screen, cell viability, qHTS; Potency, µM (series often up to 48.3 µM), actives largely listed as cytotoxic; 840 compounds, 18% hits; note: nearly all actives have a fitted effect of over 75% in size
A number is an active result; i = inactive; ? = inconclusive; nt = not tested or not shown. Unless noted, calls come from the whole dose curve; as a rule, active = well fitted curve in the direction sought with a large enough effect; inconclusive = small, poorly fitted or top-dose-only effect, or another doubt; inactive = no such curve, though single readings can be large; an effect the other way counts as inactive or inconclusive.

SMILES	PLK1 PBD inh	GLS inh	VDR inhibitor	GCN5L2 inh	PI4K2A block	VDR inh confirm	VDR FP	VDR bla reporter	VDR cytotox
Cc1nc2ccc(S(=O)(=O)NCC(=O)NCc3cccs3)cc2s1	nt	nt	nt	nt	i	nt	nt	nt	nt
COc1ccc2c(c(-c3ccccc3)cn2C)c1-c1ccccc1	nt	nt	nt	nt	i	nt	nt	nt	nt
Cc1cccc(NC(=O)Nc2c(-c3ccc(C(F)(F)F)cc3)nc3ncccn23)c1	nt	nt	nt	nt	i	nt	nt	nt	nt
O=C(NCc1ccccc1)c1nc(S(=O)(=O)Cc2ccc(F)cc2)ncc1Cl	nt	i	31.6µM	i	i	3.16	7.94µM	20.6µM	18.9µM
CC(=O)N(C(C)=O)N1C(=O)C2C3c4ccccc4C(c4ccccc43)C2C1=O (centres undefined)	?	i	35µM	i	i	30	?	i	i
CCc1ccc(C(c2ccccc2)c2c[nH]c3ccc(C)cc23)s1 (centres undefined)	nt	i	?	i	i	nt	nt	nt	nt
O=C(CCn1nnc(-c2cccs2)n1)NCc1ccco1	nt	nt	nt	nt	i	nt	nt	nt	nt
COc1ccc(/C=C2\N=C(C)OC2=O)cc1[N+](=O)[O-]	?	i	79µM	i	i	11	?	i	i
Nc1nc(-c2cccc(F)c2)cs1	11µM	i	35µM	i	i	24	?	i	i
CC(=O)N1CCN(C(=S)c2ccc(-c3ccc(Cl)cc3)o2)CC1	4.74µM	i	50.1µM	i	i	26.7	?	i	i
O=c1c2cccnc2n(Cc2ccccc2F)c(=O)n1Cc1ccccc1Cl	nt	i	i	i	i	nt	nt	nt	nt
Cc1ccc(O)c(C(C)c2c[nH]c3ccccc23)c1 (centres undefined)	nt	nt	nt	nt	i	nt	nt	nt	nt
CN1CC=C(c2ccccc2)N(c2ccc(Br)cc2)C1=O	nt	nt	nt	nt	i	nt	nt	nt	nt
CN1CCN(C(=S)C(=O)Nc2ccc(Br)cc2)CC1	2.38µM	i	?	i	i	3.98	3.55µM	i	i
O=C(Nc1ccc(F)cc1)c1nc(S(=O)(=O)Cc2ccccc2)ncc1Cl	16.8µM	i	?	i	i	3.55	2.82µM	3.26µM	18.9µM
COc1ccc(C(=O)/C=C/Sc2nc3ccccc3o2)cc1	0.75µM	i	18µM	i	i	6	3.2µM	21µM	21µM
CNc1ccc(Br)cc(C(=O)/C=C/c2cccc(Cl)c2Cl)c1=O	?	i	?	i	i	8.9	i	23µM	i
Nn1c(SCC(=O)Nc2cccc3ccccc23)nnc1-c1n[nH]c2c1CCC2	nt	nt	nt	nt	i	nt	nt	nt	nt
CCN(CC)c1ccc(NC(=O)c2ccccc2)cc1S(=O)(=O)Nc1ccccc1OC	1.89µM	i	?	i	i	3.16	3.16µM	i	i
COC(=O)c1ccc(Cn2cc(/C=C\[N+](=O)[O-])c3ccccc32)o1	?	i	25.1µM	i	i	21.2	?	?	?
O=C(CCl)Nc1cccc2ncccc12	i	i	i	i	i	nt	nt	nt	nt

Bioassay records deposited in PubChem BioAssay by National Center for Advancing Translational Sciences (NCATS).
